From the supplement of paper PMC6411743
± gives the standard deviation of the averaged measurements. Of roughly 5,400 targets only a part is listed; those with the largest changes were picked by preference.

Compound: Nc1nc2c(ncn2[C@@H]2O[C@H](COP(=O)(O)OP(=O)(O)OP(=O)(O)O)[C@@H](O)[C@H]2O)c(=O)[nH]1 [guanosine triphosphate]
Assay: NP40-soluble protein abundance relative to vehicle (solubility fold change) (ratio); higher = more soluble protein in presence of GTP
Description: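 Solubility proteome profiling in Jurkat crude lysate. Lysate was treated with Mg-GTP (0.1-10 mM) for 10 min at room temperature and 3 min at 37 °C, then solubilised with 0.8% NP40 and benzonase, followed by ultracentrifugation. Proteins were quantified by TMT10 LC-MS/MS; the value is the NP40-soluble abundance relative to the NP40-processed vehicle, from 3 independent experiments.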

Chain of UniProt O60669 (O60669 whole entry): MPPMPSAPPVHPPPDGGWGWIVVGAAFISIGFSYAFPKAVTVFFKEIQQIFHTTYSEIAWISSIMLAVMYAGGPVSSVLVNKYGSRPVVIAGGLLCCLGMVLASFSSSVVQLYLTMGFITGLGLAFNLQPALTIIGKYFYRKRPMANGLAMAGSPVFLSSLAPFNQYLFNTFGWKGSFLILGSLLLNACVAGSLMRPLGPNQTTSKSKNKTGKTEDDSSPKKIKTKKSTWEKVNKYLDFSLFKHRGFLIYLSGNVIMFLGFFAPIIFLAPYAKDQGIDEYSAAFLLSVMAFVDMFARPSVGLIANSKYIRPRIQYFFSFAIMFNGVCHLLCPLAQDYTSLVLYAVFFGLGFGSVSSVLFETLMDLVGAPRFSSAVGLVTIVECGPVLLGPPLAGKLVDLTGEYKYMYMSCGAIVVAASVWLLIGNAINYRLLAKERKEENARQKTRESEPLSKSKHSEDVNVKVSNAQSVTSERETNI
Chain of UniProt P01137 (P01137 whole entry): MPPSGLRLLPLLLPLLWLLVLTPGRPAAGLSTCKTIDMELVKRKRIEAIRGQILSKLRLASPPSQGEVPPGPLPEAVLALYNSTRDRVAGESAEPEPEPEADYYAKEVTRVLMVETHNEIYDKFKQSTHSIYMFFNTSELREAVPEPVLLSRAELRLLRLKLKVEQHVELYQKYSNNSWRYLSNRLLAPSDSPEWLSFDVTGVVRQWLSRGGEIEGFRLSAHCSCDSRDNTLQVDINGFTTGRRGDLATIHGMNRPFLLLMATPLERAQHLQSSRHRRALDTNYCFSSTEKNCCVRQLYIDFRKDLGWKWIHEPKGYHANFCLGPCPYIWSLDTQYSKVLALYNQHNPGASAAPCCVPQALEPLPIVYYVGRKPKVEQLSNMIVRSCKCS
Chain of UniProt O60281 (O60281 whole entry, one chain of several): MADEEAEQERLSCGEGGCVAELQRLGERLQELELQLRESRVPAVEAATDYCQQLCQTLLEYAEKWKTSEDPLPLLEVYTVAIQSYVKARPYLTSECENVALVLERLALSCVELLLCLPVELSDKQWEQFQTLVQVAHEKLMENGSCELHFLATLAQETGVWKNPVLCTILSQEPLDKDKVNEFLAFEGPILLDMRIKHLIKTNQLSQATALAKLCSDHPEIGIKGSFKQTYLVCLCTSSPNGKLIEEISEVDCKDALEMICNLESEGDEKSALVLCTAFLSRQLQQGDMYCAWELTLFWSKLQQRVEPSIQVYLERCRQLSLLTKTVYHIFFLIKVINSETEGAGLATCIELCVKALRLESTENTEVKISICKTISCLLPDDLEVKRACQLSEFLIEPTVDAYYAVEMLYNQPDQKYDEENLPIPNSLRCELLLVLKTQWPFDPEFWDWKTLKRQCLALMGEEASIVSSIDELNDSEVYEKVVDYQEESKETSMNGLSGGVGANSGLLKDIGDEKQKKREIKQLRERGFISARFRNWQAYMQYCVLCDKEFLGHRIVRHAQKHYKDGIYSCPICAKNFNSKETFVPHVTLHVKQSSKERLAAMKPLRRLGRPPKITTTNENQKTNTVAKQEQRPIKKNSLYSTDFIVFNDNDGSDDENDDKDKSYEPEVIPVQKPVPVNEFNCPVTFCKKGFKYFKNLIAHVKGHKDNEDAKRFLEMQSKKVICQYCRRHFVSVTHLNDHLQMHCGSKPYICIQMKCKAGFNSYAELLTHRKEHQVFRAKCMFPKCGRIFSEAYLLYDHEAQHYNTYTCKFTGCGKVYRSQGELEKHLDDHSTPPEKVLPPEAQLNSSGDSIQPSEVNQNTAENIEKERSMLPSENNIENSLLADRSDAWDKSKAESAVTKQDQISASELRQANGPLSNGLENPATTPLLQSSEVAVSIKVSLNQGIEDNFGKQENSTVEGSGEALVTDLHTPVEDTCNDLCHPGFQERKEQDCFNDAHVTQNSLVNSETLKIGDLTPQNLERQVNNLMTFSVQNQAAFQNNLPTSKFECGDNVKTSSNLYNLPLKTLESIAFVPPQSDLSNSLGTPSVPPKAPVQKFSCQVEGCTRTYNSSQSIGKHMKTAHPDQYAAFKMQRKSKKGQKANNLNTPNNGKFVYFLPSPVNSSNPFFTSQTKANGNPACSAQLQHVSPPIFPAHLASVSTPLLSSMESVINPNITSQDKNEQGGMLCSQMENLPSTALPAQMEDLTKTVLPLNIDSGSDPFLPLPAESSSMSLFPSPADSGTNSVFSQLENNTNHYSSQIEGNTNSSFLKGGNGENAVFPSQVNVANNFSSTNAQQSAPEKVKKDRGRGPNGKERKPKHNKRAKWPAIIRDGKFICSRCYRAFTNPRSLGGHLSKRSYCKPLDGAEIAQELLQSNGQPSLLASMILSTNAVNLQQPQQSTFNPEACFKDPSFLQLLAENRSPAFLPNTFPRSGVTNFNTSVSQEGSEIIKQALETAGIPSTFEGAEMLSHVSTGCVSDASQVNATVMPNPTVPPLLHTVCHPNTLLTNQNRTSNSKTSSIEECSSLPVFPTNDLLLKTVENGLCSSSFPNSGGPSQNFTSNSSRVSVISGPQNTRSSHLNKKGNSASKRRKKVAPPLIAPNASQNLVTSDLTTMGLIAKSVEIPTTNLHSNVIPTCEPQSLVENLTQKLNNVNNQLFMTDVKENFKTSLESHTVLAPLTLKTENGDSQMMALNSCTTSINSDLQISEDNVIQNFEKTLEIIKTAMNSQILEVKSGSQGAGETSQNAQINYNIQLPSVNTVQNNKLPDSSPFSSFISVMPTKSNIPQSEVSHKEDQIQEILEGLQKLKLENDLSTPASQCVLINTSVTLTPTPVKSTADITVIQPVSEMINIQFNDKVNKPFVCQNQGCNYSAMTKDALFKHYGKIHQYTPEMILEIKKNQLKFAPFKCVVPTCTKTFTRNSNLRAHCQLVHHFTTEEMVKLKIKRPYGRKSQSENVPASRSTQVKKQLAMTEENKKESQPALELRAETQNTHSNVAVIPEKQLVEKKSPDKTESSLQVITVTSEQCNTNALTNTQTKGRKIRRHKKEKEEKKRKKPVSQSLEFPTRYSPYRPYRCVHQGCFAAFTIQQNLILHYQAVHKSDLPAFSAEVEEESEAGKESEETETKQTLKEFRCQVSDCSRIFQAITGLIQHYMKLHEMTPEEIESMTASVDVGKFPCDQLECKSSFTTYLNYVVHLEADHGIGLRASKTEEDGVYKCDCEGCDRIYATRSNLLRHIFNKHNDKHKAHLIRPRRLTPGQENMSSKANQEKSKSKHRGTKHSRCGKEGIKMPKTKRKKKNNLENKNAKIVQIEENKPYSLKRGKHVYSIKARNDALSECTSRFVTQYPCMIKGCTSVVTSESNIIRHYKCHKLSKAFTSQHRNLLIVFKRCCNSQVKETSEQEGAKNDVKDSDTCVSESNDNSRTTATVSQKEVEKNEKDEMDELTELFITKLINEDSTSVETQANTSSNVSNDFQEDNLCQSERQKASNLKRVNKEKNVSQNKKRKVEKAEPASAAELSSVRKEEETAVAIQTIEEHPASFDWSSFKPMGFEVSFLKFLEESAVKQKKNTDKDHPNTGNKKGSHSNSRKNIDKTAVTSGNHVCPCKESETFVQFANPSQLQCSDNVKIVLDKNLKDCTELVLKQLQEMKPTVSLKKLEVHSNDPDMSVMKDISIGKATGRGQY
Chain of UniProt O95232 (O95232 whole entry, one chain of several): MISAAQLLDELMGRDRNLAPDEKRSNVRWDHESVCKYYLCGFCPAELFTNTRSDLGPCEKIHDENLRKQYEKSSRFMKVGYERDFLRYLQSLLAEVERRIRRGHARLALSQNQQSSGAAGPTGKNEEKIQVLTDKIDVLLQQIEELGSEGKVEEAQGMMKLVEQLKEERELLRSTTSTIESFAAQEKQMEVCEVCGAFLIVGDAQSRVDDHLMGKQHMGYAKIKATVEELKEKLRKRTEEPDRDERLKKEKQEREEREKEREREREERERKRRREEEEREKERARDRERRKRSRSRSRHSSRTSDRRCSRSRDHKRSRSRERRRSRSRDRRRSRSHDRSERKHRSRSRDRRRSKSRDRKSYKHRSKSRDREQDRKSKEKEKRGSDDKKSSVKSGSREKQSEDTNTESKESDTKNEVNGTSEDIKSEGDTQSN

Target	NP40-soluble protein abundance (concentration: 0.1mM)	NP40-soluble protein abundance (concentration: 0.5mM)	NP40-soluble protein abundance (concentration: 1mM)	NP40-soluble protein abundance (concentration: 2mM)	NP40-soluble protein abundance (concentration: 4mM)	NP40-soluble protein abundance (concentration: 6mM)	NP40-soluble protein abundance (concentration: 8mM)	NP40-soluble protein abundance (concentration: 10mM)
TGFB1 (UniProt P01137)	0.926 ± 0.072	1.02 ± 0.11	0.908 ± 0.091	0.961 ± 0.092	0.987 ± 0.055	0.958 ± 0.088	0.896 ± 0.11	0.968 ± 0.14
SLC16A7 (UniProt O60669)	1.09 ± 0.034	0.98 ± 0.24	1.143 ± 0.0046	1.06 ± 0.15	1.1 ± 0.079	0.966 ± 0.15	1.12 ± 0.089	1.05 ± 0.16
M0R2S1|P62987 (UniProt P62987)	0.88 ± 0.084	0.895 ± 0.11	1.01 ± 0.17	0.915 ± 0.11	0.89 ± 0.089	0.886 ± 0.068	0.867 ± 0.12	0.941 ± 0.11
J3KNV1|O60281|O60281-2 (UniProt O60281)	1.06 ± 0.041	1.05 ± 0.095	1.12 ± 0.066	1.09 ± 0.13	1.02 ± 0.051	1.04 ± 0.15	1.07 ± 0.057	1.05 ± 0.036
J3KPP4|O95232|H0YA81 (UniProt O95232)	1.13 ± 0.027	1.45 ± 0.062	1.54 ± 0.1	1.54 ± 0.095	1.56 ± 0.12	1.63 ± 0.13	1.72 ± 0.19	1.74 ± 0.18
